We go through 40 compounds from PubChem BioAssay (Tox21).

Results filed as inconclusive are left out. A number with no mark means an inactive call. The source made the active and inactive calls. Calls come from the whole dose curve; as a rule, active = well fitted activation curve with a large enough effect in the repeat runs; inconclusive = weak or mixed curves; inactive = no such curve, though single readings can be large or run the other way.
% is set by controls: 0 for no effect and ±100 for the full control effect; potency is the fitted concentration of half-maximal effect.

Sequence of Nuclear receptor subfamily 1 group I member 3 (Homo sapiens) (Q14994 whole entry, looked up): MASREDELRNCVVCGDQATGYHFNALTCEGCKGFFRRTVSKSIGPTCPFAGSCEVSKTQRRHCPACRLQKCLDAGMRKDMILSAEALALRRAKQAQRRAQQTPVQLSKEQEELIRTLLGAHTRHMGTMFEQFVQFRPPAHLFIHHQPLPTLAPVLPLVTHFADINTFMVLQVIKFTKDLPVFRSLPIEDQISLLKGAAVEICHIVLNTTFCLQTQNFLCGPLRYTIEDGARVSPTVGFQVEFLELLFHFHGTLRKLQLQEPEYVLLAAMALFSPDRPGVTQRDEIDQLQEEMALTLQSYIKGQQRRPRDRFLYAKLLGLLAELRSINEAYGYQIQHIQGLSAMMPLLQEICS

This assay deals with Nuclear receptor subfamily 1 group I member 3 (Homo sapiens) (UniProt Q14994). The experiment in a line: qHTS assay to identify small molecule agonists of the constitutive androstane receptor (CAR) signaling pathway (AID 1224839).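 For activation: HepG2 cells stably carrying human CAR and a CYP2B6 luciferase reporter.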 Note: nearly all actives have a fitted effect of over 15% in size. The settings on record: HepG2 hCAR CYP2B6-luciferase, agonist mode, 24 h; series mostly up to 92.4 µM; activation: at the top concentration. An excerpt:
National Center for Advancing Translational Sciences [NCATS] NIH Chemical Genomics Center [NCGC] U.S. Environmental Protection Agency [EPA] National Institutes of Environmental Health Sciences [NIEHS] National Toxicology Program [NTP] Assay overview: The constitutive androstane receptor (CAR) is a nuclear receptor which regulates multiple drug metabolizing enzymes (DMEs) and transporters. Activating CAR will generally increase the transcription and subsequent translation of CYP2B6 and CYP3A4. These two DMEs represent about 50% of the drug metabolizing potential in the body. […] Recently, there have also been studies performed indicating CARs role in energy metabolism and cancer therapy. Therefore, inducing CARs activity could have a potential effect on diabetes and cancer. Identifying environmental toxins and compounds which modulate CAR, through the use of the Tox21 10K compound collection, will be an important step in determining the toxicity and potential therapeutic effects these factors will have on the human body.
Assay Protocol Summary: A double-stable (hCAR and CYP2B6-2.2kb) transfected cell line, derived from human hepatoma (HepG2) cells, was utilized for the duration of the quantitative high-throughput screens. The HepG2-CYP2B6-hCAR cells suspended in DMEM culture medium supplemented with 10% FBS, 5 ug/mL blasticidin, 0.5 mg/mL geneticin, 100 U/mL penicillin and 100 ug/mL streptomycin were dispensed at 2500 cells/4 uL/well in 1536-well white solid bottom plates using a Multidrop Combi. After the assay plates were incubated at 37 C/5% CO2 for 4 hrs, 23 nL of compounds at 15 concentrations (from 5-48 columns) or positive control (from 1 to 4 columns) were transferred to the assay plates using a Pintool station. One uL of PK11195, was added using a Flying Reagent Dispenser to generate a final concentration of 0.75 uM PK11195 inside each well. After a 24 hr incubation period at 37 C/5% CO2, four uL of ONE-Glo reagent was added into the assay plates using a Flying Reagent Dispenser. After a 30 min incubation period at room temperature, the luminescence intensity in the assay plates was measured using a ViewLux plate reader.
For `CC(C)(C)OC(=O)c1cccc(N)c1`, the “activation” value was 5.07%. `COc1cc(C(=O)NCc2ccc(OCCN(C)C)cc2)cc(OC)c1OC`: the “activation” value is -0.0408% [at 42.5 µM]. Still for that read-out and setting: the value for `[K+]` was -7.31%; that for `CCN1CCOCC1` was 9.42%; that for `CN(C)C(=O)Oc1cccc([N+](C)(C)C)c1` was -1.28% [at 42.5 µM]. For `CC(COc1ccccc1)NN` (stereo not given), the “activation” value was 1.2% [at 42.5 µM]. For the compound `CCCCCCCCCCCCCCC(=O)O`, the “activation” value is 1.88%. For the compound `C[C@@H]1C[C@H]2[C@@H]3C[C@H](F)C4=CC(=O)C(Cl)=C[C@]4(C)[C@@]3(F)[C@@H](O)C[C@]2(C)[C@@]1(O)C(=O)CO`, the “activation” value is -0.201% [at 42.5 µM]. Consider `[O-][n+]1cccc(CO)c1`, for which the “activation” value is 0.322% [at 42.5 µM]. `O=S(=O)(O)c1cccc(S(=O)(=O)O)c1`: the “activation” value was 1.74%. With `CCCCCCC#CC(=O)OC`, the “activation” value was -4.06%. On to `CCCCOC(=O)CCC(C)=O`, for which the “activation” value is -3.43%. Take `NS(=O)(=O)Cc1noc2ccccc12`: the “activation” value is 0.025% [at 42.5 µM].

Regarding `C=C(C)C(=O)OCC(O)CO` (stereo not given), the “activation” value was -0.684% [at 42.5 µM].

On to `C[C@H]1C[C@H]2[C@@H]3CCC4=CC(=O)C=C[C@]4(C)[C@H]3C(=O)C[C@]2(C)[C@@]1(O)C(=O)CO`, for which the “activation” value is -1.78% [at 42.5 µM]. Take `CCCCCCCCN1CCCC1=O`: the Potency was 30.6 µM (active).

For the compound `CCOC(=O)OC(C)OC1=C(C(=O)Nc2ccccn2)N(C)S(=O)(=O)c2ccccc21` (stereo not given), the “activation” value is 7.34% [at 42.5 µM].

In the case of `Cc1ncc(COP(=O)(O)O)c(C=O)c1O`, the “activation” value is -2.33% [at 42.5 µM].

For `C=CC(C)(CCC=C(C)C)OC(=O)CC` (stereo not given), the “activation” value was 3.23%.

As to `Nc1ccn([C@@H]2O[C@H](CO)[C@@H](O)C2(F)F)c(=O)n1`, the “activation” value is -10% [at 42.5 µM]. For `CC(=O)N1C[C@H](O)C[C@H]1C(=O)O`, the “activation” value is -4.23% [at 42.5 µM]. For the compound `Nc1ccncc1N`, the “activation” value was 2.01% [at 42.5 µM]. Regarding `CNCC(O)c1ccc(O)c(O)c1` (stereo not given), the “activation” value was -1.36% [at 42.5 µM]. Same read-out and setting: the value for `CC(C)C1CCC(O)CC1` (stereo not given) was -1.97%; that for `CC1=C(C/C=C(\C)CCC[C@H](C)CCC[C@H](C)CCCC(C)C)C(=O)c2ccccc2C1=O` was -0.487% [at 42.5 µM]; that for `Nc1ccn([C@@H]2O[C@H](CO)[C@@H](O)C2O)c(=O)n1` (stereo not given in full) was -2.88%.

As to `CCCCCC(=O)OCCc1ccccc1`, the “activation” value was 2.15%. With `CCCCCCCCCCOc1cc2c(=O)c(C(=O)OCC)c[nH]c2cc1OCC`, the activation is -0.235% [at 8.39 µM].

Consider `Clc1cc(Cl)c(Cl)nc1Cl`, for which the “activation” value was -0.332%. Same read-out and setting: next, `c1ccc(CCc2ccccc2)cc1`: 1.85%.

As for `OCCCCCO`, the “activation” value is 2.25%. On to `CC1CCC(CO)CC1` (stereo not given), for which the “activation” value was -4.84%. As to `C[N+]1(CC2COC(c3ccccc3)(c3ccccc3)O2)CCCCC1` (stereo not given), the activation is -2.79% [at 19 µM].

In the case of `CCOc1ccc2nc(S(N)(=O)=O)sc2c1`, the Potency was 7.5 µM (active). As to `CCC(C)(CCCC(C)C)OC(C)=O` (stereo not given), the “activation” value is 0.145%. For `CO[C@@]1(NC(=O)C(C(=O)O)c2ccc(O)cc2)C(=O)N2C(C(=O)O)=C(CSc3nnnn3C)CO[C@@H]21` (stereo not given in full), the “activation” value was -1.82% [at 42.5 µM].

With `CC(=O)c1cnccn1`, the “activation” value is 4.46%. Turning to `CCCC[N+](C)(CCCC)CCCC`, the “activation” value is -0.383%.

As to `CC(CC=O)CC(C)(C)C` (stereo not given), the “activation” value was -1.56%. In the case of `O=S(=O)(O)c1cc(O)c(O)c(S(=O)(=O)O)c1`, the “activation” value is -3.23%.
